FH mod = Identification of activators of human fumarate hydratase by quantitative high-throughput screening. Potency, µM (series often up to 79.9 µM), for the others: top-dose activity change, negative = inhibition, hits mostly inhibitors. FH coupled MDH/diaphorase resazurin fluorescence, 15 min. 54,000 tested, 0.22% active. Fumarate hydratase, mitochondrial (Homo sapiens), P07954; note: potency is the fitted concentration of half-maximal effect; % is set by controls: 0 for no effect and ±100 for the full control effect; the screen sought activators but most active calls are inhibition curves; nearly all actives have a fitted effect of over 45% in size
SKOV3 invasion = Primary qHTS assay for Inhibitors of ovarian cancer metastasis using an organotypic tumor microenvironment (TME) model. SKOV3ip1-GFP adhesion/invasion on 3D omental model, fluorescence. Potency, µM (doses to about 45.8 µM), inactives show at the top dose activity change, negative = inhibition, actives largely listed as inhibitors. AID 1963576, 2024. 46,000 tested, 0.1% active;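 note: potency is the fitted concentration of half-maximal effect; plate controls were DMSO wells for no effect and tomatine positive control wells for full effect; nearly all actives have a fitted effect of over 65% in size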
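A 3D layer of primary human omental fibroblasts, mesothelial cells, fibronectin and collagen I, grown 48 hr, received SKOV3ip1-GFP cells in serum-free medium plus compounds at 0.36-46 umol/L. After 2 hr RT and 16 hr 37 C, fixed adherent GFP cells were counted; normalized to DMSO and tomatine.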
GPR32 ag = qHTS for Agonists of Human Resolvin D1 Receptor DRV1; 48,000 tested, 2.5% active; Probable G-protein coupled receptor 32 (Homo sapiens), O75388; CHO-K1 GPR32 beta-arrestin PathHunter luminescence, 90 min; zero percent set by DMSO-only wells; activation, % at 76.9 µM;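 active = activation of at least 60% and not above a set upper limit, about 1 call in 100 departs from these limits; inconclusive = activation of 40% to 60%, or above that upper limit; inactive = activation under 40%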; note: 0% is about no effect
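Agonism was scored by beta-Gal fragment complementation (chemiluminescent read, 1 h detection at ambient temperature) reporting beta-arrestin binding to GPR32 in engineered CHO-K1 cells. Compound treatment lasted 90 min at 37 C, normalized to a DMSO basal control.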
NTMT1 inhibitor = Primary qHTS for Inhibitors of N-terminal methyltransferase 1 (NTMT1): MTaseGlo Assay; N-terminal Xaa-Pro-Lys N-methyltransferase 1 (Homo sapiens), Q9BV86; NTMT1 MTase-Glo SAH luminescence, purified enzyme; Potency, µM (series often up to 114 µM), inactives show top-dose activity change, negative = inhibition, hits mostly inhibitors; 59,000 tested, 2.5% active;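 note: potency is the fitted concentration of half-maximal effect; plate controls were DMSO vehicle for no effect and no enzyme for full effect; nearly all actives have a fitted effect of over 65% in size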
Target sequence (Q9BV86 whole entry, looked up): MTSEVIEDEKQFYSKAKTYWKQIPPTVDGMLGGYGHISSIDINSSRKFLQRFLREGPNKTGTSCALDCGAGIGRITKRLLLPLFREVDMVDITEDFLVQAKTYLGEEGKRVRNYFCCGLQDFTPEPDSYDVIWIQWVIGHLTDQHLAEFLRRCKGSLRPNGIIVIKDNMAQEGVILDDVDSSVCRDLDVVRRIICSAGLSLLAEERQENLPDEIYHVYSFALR
Starred values were filed as active, the others as inactive; i = inactive; u = inconclusive; x = no result given; ! = not active in a repeat; [ ] = another dose, or the depositor's remark. The list is not random: actives were taken first. Their share in the collection is about 3.9%. Unless noted, calls come from the whole dose curve; as a rule, active = well fitted curve in the direction sought with a large enough effect; inconclusive = small, poorly fitted or top-dose-only effect, or another doubt; inactive = no such curve, though single readings can be large; an effect the other way counts as inactive or inconclusive.

SMILES | FH mod | SKOV3 invasion | GPR32 ag | NTMT1 inhibitor
CCCOc1ccccc1C(=O)N1CCC(c2nc3ccccc3s2)CC1 | -19% | -2% | 104* | -15%
CCCC(=O)c1cc(O)c(O)cc1O | u | x | -74 | 40µM*
CCOc1ccc(CCNC(=O)CCc2c(C)nc3c(c(C)nn3-c3ccccc3)c2C)cc1OCC | -20% | i | -3 | 89µM*
COc1cc(CNc2ccc3[nH]c(=O)[nH]c3c2)cc(Br)c1OCc1ccc(F)cc1 | u | -7% | 19 | -6%
CN1CCC[C@@H]1c1cccnc1 | 6%[53.3 µM] | x | 0 | 16µM*
Cc1nc(N2CCCC2)ncc1C(=O)Nc1ccc(OC(F)(F)F)cc1 | -7% | -16% | 39 | 10%
C=CC(=O)Nc1cc2c(Nc3ccc(F)c(Cl)c3)ncnc2cc1C#CC(C)(C)N1CCN(C)CC1 | 1% | u | x | u
Cc1ccc(NC(=O)Nc2ccc3nc(N4CCN(C)CC4)cc(C)c3c2)cc1C | 1% | u | u | 89µM*
Cc1nc(N)ncc1-c1nc(N2CCOCC2)c2sc(C(C)(C)O)cc2n1 | 8% | -28% | x | u
Cc1ccc(C(=O)Oc2ccc(C(O)CNC(C)(C)C)cc2OC(=O)c2ccc(C)cc2)cc1 (configuration not stated) | -10%[53.3 µM] | x | u | u
Cc1ccc(-n2c(-c3cccc(C)c3)nc3c(cnn3-c3ccccc3)c2=O)cc1 | -10% | i | -23 | u
CCOC(=O)C(Cc1ccccc1)NC(=O)Cn1nnc(-c2ccc(C)cc2)n1 (configuration not stated) | -8% | 3% | 62* | 3%
Nc1ccc(-c2ccnc(NCCCNC(=O)c3c(Cl)cccc3Cl)n2)cc1 | -3% | x | x | u
CC(=C/C(=O)O)/C=C/[C@]1(O)[C@@]2(C)CO[C@]1(C)C[C@H](O[C@@H]1O[C@H](CO)[C@@H](O)[C@H](O)[C@H]1O)C2 | 1%[53.3 µM] | x | x | 9%[29.8 µM]
COc1ccc(C(=O)NCCc2csc(-c3ccc(Cl)cc3)n2)cc1 | u | i | 87* | -2%
CNCc1ccc(C)c(NC(=O)c2ccc(Nc3nc(-c4ccccc4)c4ccccc4n3)cc2)c1 | 7% | x | x | 35µM*
Cc1cc(-c2cc(O)ccc2Cl)cc2nnc(Nc3ccc(OCCN4CCCC4)cc3)nc12 | 0% | x | x | 20µM*
COc1cc2c(cc1O)CC[C@@H]1[C@@H]2CC[C@]2(C)[C@@H](O)CC[C@@H]12 | -23%[53.3 µM] | x | -25 | 35µM*
O=C(/C=C/c1ccc(O)cc1)OC1[C@H](O)CC(O)(C(=O)O)C[C@H]1O (some centres not stated) | 1%[53.3 µM] | x | x | -5%[29.8 µM]
Cc1cc(Br)ccc1NC(=O)c1ccc(NS(=O)(=O)c2c(C)noc2C)cc1 | -7% | 0% | 64* | 13%
Cc1ccc(CNC(=O)c2cccc(NC(=O)N3CCSc4ncccc43)c2)cc1 | 3% | 17% | 92* | -22%
O=C(Nc1ccc(F)c(Cl)c1)C1CCCN1S(=O)(=O)c1ccc(F)cc1 (configuration not stated) | -5% | 4% | 83* | 5%
Cc1ccc(C(=O)Nc2noc3ccccc23)cc1 | 0% | x | x | 25µM*
Nc1ccc(O)c(C(=O)O)c1 | u | x | -28 | 40µM*
CSc1ccc(CNC(=O)Cn2nc(N3CCN(c4ccccc4)CC3)ccc2=O)cc1 | -9% | 7% | 95* | u
CCc1cc(Nc2nccc(-c3c(-c4ccc(OC)c(C(=O)Nc5c(F)cccc5F)c4)nc4ccccn34)n2)c(OC)cc1N1CCC(N2CCN(S(C)(=O)=O)CC2)CC1 | -4% | 2% | x | 6%
O=C(CCCN1C(=O)C(c2ccccc2)Oc2cccnc21)Nc1ccccc1C(F)(F)F (configuration not stated) | -25% | i | -7 | -1%
CCOC(=O)c1cccc(NC(=O)c2cc3cc4ccc(C)cc4nc3s2)c1 | 8% | i | 1 | 1%
